# Source: PubChem BioAssay
# Calls of active or inactive are those of the source.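 The calls were made as follows: active = viability loss from added drug above about 55%, and viability with drug at most 40%, in both replicates (limit read from the data, passing the limit was not always enough); inconclusive = both conditions met in only one replicate; inactive = neither replicate meets both conditions.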
# Assay: reversal of MRP1-mediated doxorubicin resistance, pilot screen, H69AR cells, doxorubicin co-treatment (AID 601)
# Settings: H69AR cells + 2 uM doxorubicin, CellTiter-Glo, 72 h; at 10 µM; stronger effect = higher value
row,Structure (SMILES),differential viability (reversal)
1,Cc1cc(NCC2CCCO2)n2c(nc3ccccc32)c1C#N (stereo not drawn),38.9% (inactive)
2,Cc1nc(NC2=NCN(CCCN3CCOCC3)CN2)nc2c(C)cccc12,-12.3% (inactive)
3,Cc1nnc(NC(=O)CCC(=O)N2CCC(C)CC2)s1,1.93% (inactive)
4,CCC(=O)Nc1ccc(NC(=O)c2ccccn2)cn1,13.6% (inactive)
5,Cc1cccc(N2CCN(C(=O)C3CCCN(S(=O)(=O)c4c(C)noc4C)C3)CC2)c1C (stereo not drawn),2.14% (inactive)
6,CCOC(=O)C1CCCN(CC(=O)NC2CC2)C1 (stereo not drawn),-1.56% (inactive)
7,Cc1ccc(C)c(N(CC(=O)NC2CCCC2)C(=O)CCCC(=O)Nc2ccccn2)c1,13.7% (inactive)
8,O=C1C2ON(c3ccc(Cl)cc3)C(c3ccco3)C2C(=O)N1c1ccccc1 (stereo not drawn),8.97% (inactive)
9,CC1=Nn2c(nnc2-c2ccccc2)SC1,17.6% (inactive)
10,O=C(NCCN1CCOCC1)C1CCC(=O)N1Cc1ccccc1Cl (stereo not drawn),3.78% (inactive)
11,C=CCNC(=O)C1CC(=O)N(c2ccc(OCC(=O)Nc3ccc(OC)cc3)cc2)C1 (stereo not drawn),5.12% (inactive)
12,Cc1ccccc1-n1c(SCc2c(C)noc2C)nnc1-c1ccncc1,8.34% (inactive)
13,c1cc2c(cc1Nc1nc(-c3ccc4c(c3)OCO4)cs1)OCCO2,-8.93% (inactive)
14,CC(=O)OC1CSc2nc3ccccc3n2C1 (stereo not drawn),7.46% (inactive)
15,CCOC(=O)c1cc(-c2ccccc2)sc1N,3.5% (inactive)
16,CC1(C)CC(=O)C2=C(C1)NC(=O)CC2C(=O)NCc1ccc(F)cc1 (stereo not drawn),15.3% (inactive)
17,Cc1ccc2nc(-c3ccc4c(c3)OCCO4)cc(C(=O)O)c2c1,5.86% (inactive)
18,Cn1nc(-c2ccc(N3CCCCC3)c(NC(=O)c3ccco3)c2)c2ccccc2c1=O,11.6% (inactive)
19,Cc1[nH]nc2c1C(=O)CCC2,4.79% (inactive)
20,COc1cc(C(=O)N(C)c2nnc(-c3cccnc3)s2)cc(OC)c1OC,-8.95% (inactive)
21,Cc1noc(C)c1CSc1nc2ccccc2s1,-3.12% (inactive)
22,O=S1(=O)CCC(N=Cc2cc(Br)ccc2O)C1 (stereo not drawn),-14.3% (inactive)
23,CC(C)(C)C1=Nn2c(nnc2-c2n[nH]c3c2CCC3)SC1,-4.71% (inactive)

# Same assay, conditions: H69AR cells + 2 uM doxorubicin, CellTiter-Glo, 72 h; measured here: viability with 2 uM doxorubicin; at 10 µM; stronger effect = lower value
row,Structure (SMILES),viability [%]
1,COC(=O)CCn1nnc(-c2ccc(C)cc2)n1,90.4
2,COC(=O)CCC(=O)CN,92.8
3,O=C(Nc1ccc(N2CCCC2)cc1)c1cccc(F)c1,50.3
4,Cc1nc(-c2coc3cc(OCC(=O)O)ccc3c2=O)cs1,89
5,CCN1CCc2c(C#N)c(N3CCCCC3)nc(NCc3ccccc3)c2C1,26.4
6,Cc1ccc(S(=O)(=O)N2CCCN(S(=O)(=O)C3CCS(=O)(=O)C3)CC2)cc1 (stereo not drawn),90.4
7,COc1nc(NCCc2ccc(OC)c(OC)c2)nc(NC(C)(C)CO)n1,87.8
8,O=C(O)c1cc(-c2ccccc2)nc2ccccc12,74.6
9,Cc1nc2ccc(C(=O)O)cc2c2c1CC(C)S2 (stereo not drawn),93.1
10,COC(=O)c1ccc(COC(=O)c2c(C)nn(Cc3ccccc3Cl)c2Cl)o1,82.1
11,CSc1nnc(-c2cnccn2)n1Cc1ccccc1,95.7
12,COCCNC(=O)C(c1ccc(C)o1)N(Cc1cccs1)C(=O)c1snc(C(N)=O)c1N (stereo not drawn),86
13,COc1ccc(CCNC(=O)CSCc2n[nH]c(=O)[nH]2)cc1OC,88.6
14,CCCOc1cccc(C(=O)Nc2cc(NC(=O)c3ccco3)ccc2OC)c1,91.1
15,Cc1cc(S(=O)(=O)N2CCN(c3ccccc3C)CC2)ccc1F,79.8
16,O=S(=O)(c1ccc(Br)s1)N1CCN(c2ccccc2)CC1,91.7
17,O=C(CSCc1ccc(F)cc1)NC1CCCC1,82.2
18,Cc1cc(NCC2CCCO2)n2c(nc3ccccc32)c1C#N (stereo not drawn),32.1
19,Cc1nc(NC2=NCN(CCCN3CCOCC3)CN2)nc2c(C)cccc12,65.8
20,Cc1nnc(NC(=O)CCC(=O)N2CCC(C)CC2)s1,88.9

row,Structure (SMILES),viability [%]
1,CCC(=O)Nc1ccc(NC(=O)c2ccccn2)cn1,84.6
2,Cc1cccc(N2CCN(C(=O)C3CCCN(S(=O)(=O)c4c(C)noc4C)C3)CC2)c1C (stereo not drawn),79.7
3,CCOC(=O)C1CCCN(CC(=O)NC2CC2)C1 (stereo not drawn),89.7
4,Cc1ccc(C)c(N(CC(=O)NC2CCCC2)C(=O)CCCC(=O)Nc2ccccn2)c1,87.8
5,O=C1C2ON(c3ccc(Cl)cc3)C(c3ccco3)C2C(=O)N1c1ccccc1 (stereo not drawn),91.2
6,CC1=Nn2c(nnc2-c2ccccc2)SC1,77.7
7,O=C(NCCN1CCOCC1)C1CCC(=O)N1Cc1ccccc1Cl (stereo not drawn),86.3
8,C=CCNC(=O)C1CC(=O)N(c2ccc(OCC(=O)Nc3ccc(OC)cc3)cc2)C1 (stereo not drawn),103
9,Cc1ccccc1-n1c(SCc2c(C)noc2C)nnc1-c1ccncc1,79.1
10,c1cc2c(cc1Nc1nc(-c3ccc4c(c3)OCO4)cs1)OCCO2,99.4
11,CC(=O)OC1CSc2nc3ccccc3n2C1 (stereo not drawn),85.9
12,CCOC(=O)c1cc(-c2ccccc2)sc1N,77.8
13,CC1(C)CC(=O)C2=C(C1)NC(=O)CC2C(=O)NCc1ccc(F)cc1 (stereo not drawn),95.5
14,Cc1ccc2nc(-c3ccc4c(c3)OCCO4)cc(C(=O)O)c2c1,95
15,Cn1nc(-c2ccc(N3CCCCC3)c(NC(=O)c3ccco3)c2)c2ccccc2c1=O,20.8
16,Cc1[nH]nc2c1C(=O)CCC2,96.3
17,COc1cc(C(=O)N(C)c2nnc(-c3cccnc3)s2)cc(OC)c1OC,91.6
18,Cc1noc(C)c1CSc1nc2ccccc2s1,70.9
19,O=S1(=O)CCC(N=Cc2cc(Br)ccc2O)C1 (stereo not drawn),92.4
20,CC(C)(C)C1=Nn2c(nnc2-c2n[nH]c3c2CCC3)SC1,90.6
